HSF-1 act: increases HSF-1 driven luciferase reporter signal; NIH3T3-HGL HSF-1 luciferase reporter, MG132, 8 h; 100% = twice DMSO control signal; activation, % at 9 µM; hit rate 1.7% among 300,000;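 active = mean replicate activation of at least 50% with a set share of replicates each reaching 50%; inconclusive = only one of those two conditions met; inactive = mean below 50% and too few replicates reaching it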;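 also: 0% = median of the neutral control wells and 100% = twice that signal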
FXN GAA850 act: increases GAA850 frataxin promoter reporter activity; HEK293 lucGAA850 FXN promoter luciferase reporter, 24 h; percent of 10 µM SAHA response; hit rate 0.56% among 360,000; activation, % at 6 µM; AID 540364;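 active = activation above the average of all compounds screened plus 3 SD, cutoff fixed separately per campaign, cut at about 7.5% in these data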;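 also: 0% = DMSO wells and 100% = 10 µM SAHA wells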
NR0B1 inh: inhibitors of human orphan nuclear receptor DAX1 (NR0B1); P51843; HEK293 Gal4-DAX1 luciferase reporter, luminescence; inhibition, % at 6.75 µM; hit rate 0.99% among 340,000;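 active = inhibition above the mean over all tested compounds plus 3 SD, cut at about 4.2% in these data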;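 also: 0% = DAX1-transfected cells with DMSO and 100% = empty-vector control cells with DMSO; inhibition shows as a rise in luminescence from relieved DAX1 repression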
AHR act: activates the human aryl hydrocarbon receptor; hit rate 2.5% among 320,000; AID 2796; AHR-responsive luciferase reporter cells, luminescence; activation, % at 5 µM; in the data active = activation above about 47%;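 also: 0% = vehicle wells and 100% = reference agonist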
Target sequence (P35869 whole entry, looked up): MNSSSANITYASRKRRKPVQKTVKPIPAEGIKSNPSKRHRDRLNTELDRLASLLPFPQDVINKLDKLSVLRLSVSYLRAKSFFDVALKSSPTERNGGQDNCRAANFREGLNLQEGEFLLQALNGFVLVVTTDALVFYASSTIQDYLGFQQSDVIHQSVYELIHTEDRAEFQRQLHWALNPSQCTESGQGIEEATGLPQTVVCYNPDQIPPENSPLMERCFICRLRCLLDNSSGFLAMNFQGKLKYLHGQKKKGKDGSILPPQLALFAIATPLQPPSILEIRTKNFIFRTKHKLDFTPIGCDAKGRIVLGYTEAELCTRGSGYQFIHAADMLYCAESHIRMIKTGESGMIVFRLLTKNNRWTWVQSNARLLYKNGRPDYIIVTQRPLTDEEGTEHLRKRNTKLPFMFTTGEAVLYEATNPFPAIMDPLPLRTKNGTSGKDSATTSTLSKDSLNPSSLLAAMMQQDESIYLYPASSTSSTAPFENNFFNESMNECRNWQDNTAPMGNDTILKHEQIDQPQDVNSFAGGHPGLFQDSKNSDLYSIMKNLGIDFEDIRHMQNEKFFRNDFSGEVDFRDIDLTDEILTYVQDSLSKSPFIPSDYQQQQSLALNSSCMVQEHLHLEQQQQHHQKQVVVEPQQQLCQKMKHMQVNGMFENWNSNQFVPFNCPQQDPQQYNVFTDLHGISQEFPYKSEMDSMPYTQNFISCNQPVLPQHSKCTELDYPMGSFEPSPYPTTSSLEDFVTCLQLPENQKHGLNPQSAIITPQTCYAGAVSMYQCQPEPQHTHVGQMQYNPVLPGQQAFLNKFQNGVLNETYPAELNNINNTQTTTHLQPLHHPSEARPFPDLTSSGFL
HSF1 inhib: HSF1 inhibition. hit rate 0.77% among 300,000. activity change, negative = inhibition, % at 7.5 µM (by protocol). NIH3T3-HGL HSE-luciferase, MG132-induced, luminescence 8 h; hits give low values. AID 2098;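 active = more than half of replicate wells show activity change below -50%, luminescence cut by over half; inconclusive = some wells, but at most half, below -50%; inactive = no replicate well below -50%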;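 also: luciferase reports HSF-1 transcriptional activity via heat shock element; 0% = median of DMSO wells and -100% = zero luminescence signal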
* = called active by the depositor; ? = inconclusive; nt = no result shown. Shown are actives, neighbours in structure and some others; about 5.4% of the full set was active somewhere.

SMILES | HSF-1 act | FXN GAA850 act | NR0B1 inh | AHR act | HSF1 inhib
O=c1[nH]c(=S)[nH]c(O)c1N=Nc1cc2c(cc1[N+](=O)[O-])OCO2 | 31 | 0 | 2 | 1 | 35
O=C(c1ccc2c(c1)OCO2)C1CCCN(Cc2ccc(F)c(F)c2)C1 (centres undefined) | 15 | -1 | 0 | 2 | 9
CC(=O)c1c(C)n(CCCOC(C)C)c2ccc(O)cc12 | -67 | -2 | -1 | 11 | -56*
Cc1cc(C)c(-n2c(O)c(/C=N/NC(=O)c3ccncc3)c(=O)[nH]c2=O)c(C)c1 | 5 | -1 | nt | 9 | -1
CC(=O)OC1(c2ccccc2)CCN(C)C2CCCCC21 (centres undefined) | -62 | 1 | -1 | 1 | -52*
Cc1ccc(N2C(=O)NC(=O)/C(=C/c3cnn(-c4ccc(C)cc4)c3)C2=O)cc1 | -75 | 0 | 0 | 4 | -70*
CC(=O)Nc1ccc(C2CN(C)CC2C(=O)c2ccc(Cl)cc2)cc1 (centres undefined) | -2 | 2 | 0 | 1 | -8
C=C(C)CC1(CC)C(=O)NC(=S)NC1=O | nt | 0 | nt | nt | nt
CN(C)C(=O)Oc1ccc2c(c1)O/C(=C\c1ccc(Cl)cc1)C2=O | 57* | 5 | 1 | 6 | 44
CCOP(=O)(Nc1ccc2c(c1)C(=NNC(N)=S)c1ccccc1-2)OCC | nt | 2 | -1 | nt | nt
CN1CCc2cc(O)cc3c2[C@H]1Cc1ccc(O)c(O)c1-3 | 78* | 5 | 0 | 6 | 74
C=COCCn1c(C)c(C(C)=O)c2cc(O)ccc21 | 42 | 0 | 0 | 16 | 8
CN1C(=O)C(=Cc2cc([N+](=O)[O-])ccc2N2CCCCC2)C(=O)N(C)C1=O | 5 | 1 | 0 | -1 | -1
COCCCN=Cc1c(O)[nH]c(=S)[nH]c1=O | 2 | 0 | 7.0* | 0 | 1
CN1CCc2nc(SCC(=O)OC(C)(C)C)c(C#N)cc2C1 | 22 | 4 | 1 | 6 | 20
CCc1nn2c(=O)c(F)c(N3CCNCC3)nc2s1 | nt | 1 | nt | nt | nt
O=C1NC(=O)N(Cc2ccccc2)C(=O)/C1=C\c1ccco1 | -4 | 1 | 2 | 0 | -5
CC1(C)C(=O)CCC2C1=CCC1C2CCC2(C)C(O)CCC12 (centres undefined) | nt | 4 | -1 | nt | nt
C=C1C(=O)OC2CC3(C)OC3CCC(C)=CC(OC(C)=O)C12 (centres undefined) | nt | -4 | 0 | nt | nt
O=S(=O)(c1cccc(C(F)(F)F)c1)N1Cc2ccccc2-n2nncc2C1 | nt | -1 | 1 | nt | nt
C=C1C(=O)O[C@@H]2C[C@@H](C)[C@H]3C=CC(=O)[C@]3(O)C[C@@H]12 | 2 | 14* | -1 | -1 | -7
ClCCN(CCCl)c1ccc(-n2cnc3c(Cl)ncnc32)cc1 | nt | -6 | 0 | nt | nt
CCC1C(c2cc(OC)c(OC)c(OC)c2)c2cc3c(cc2OC1N1CCCC1)OCO3 (centres undefined) | 25 | -5 | 0 | nt | 25
CCCN1CCc2cc(O)cc3c2[C@H]1Cc1ccc(O)c(O)c1-3 | 24 | 0 | 1 | 10 | 39
C=C1C(=O)OC2CCN3CC=C(COC(=O)C(C)(O)C4(CO4)C1C)C23 (centres undefined) | nt | -2 | nt | nt | nt
SMILES | HSF-1 act | FXN GAA850 act | NR0B1 inh | AHR act | HSF1 inhib
COc1ccc(CN2CCN(c3ccccc3F)CC2)cc1O | -6 | -1 | 4.5* | 2 | -3
CC(Cc1ccccc1)NC(=O)c1ccc(N)cc1 (centres undefined) | 28 | 2 | 4.8* | 3 | 25
O=c1c2cc(Br)ccc2[nH]c(=S)n1-c1ccccc1 | 6 | 2 | -1 | 50* | -8
O=c1[nH]c(=S)[nH]c(O)c1N=Nc1ccc2c(c1)OCO2 | -8 | 3 | 2 | 75* | -4
Cc1ccccc1-n1c(O)c(C=Nc2ccc(N(C)C)cc2)c(=O)[nH]c1=O | 64* | 0 | 0 | 61* | 21
O=C(c1ccc(Cl)cc1)C1CCCN(Cc2ccc3c(c2)OCCO3)C1 (centres undefined) | -69 | -1 | 0 | -1 | -60*
Cc1ccc2c(c1)NP(=S)(Oc1ccccc1)N2 (centres undefined) | nt | 4 | 4.5* | nt | nt
C=C1C(=O)OC2CC3(C)OC3C3OC3C3=CC(OC3=O)C12 (centres undefined) | nt | -16 | nt | nt | nt
O=C1Nc2ccccc2/C1=C/c1cnc[nH]1 | 66* | 2 | -2 | 10 | 38
COc1ccc(C[C@H]2NC[C@H](O)[C@H]2OC(C)=O)cc1 | -77 | -14 | -6 | -12 | -75*
NCCNc1ccc([N+](=O)[O-])c2cccnc12 | 5 | 1 | 6.0* | 14 | 2
CCC1(CC)C(=O)NC(=O)N(CCc2ccccn2)C1=O | nt | 3 | 1 | nt | nt
Cc1ccc(OC(=O)N(C)C[C@@H]2OCc3cnnn3CCCC(=O)N([C@@H](C)CO)C[C@@H]2C)cc1 | nt | -1 | 1 | nt | nt
COc1ccc(N=Nc2c(O)[nH]c(=S)[nH]c2=O)cc1 | 9 | 6 | 3 | -5 | -13
CSc1ncc(/C=C2/C(=O)NC(=O)N(c3ccc(C)cc3)C2=O)cn1 | 30 | 2 | 0 | 3 | -6
COc1ccc(N=Cc2c(O)n(Cc3ccccc3)c(=S)[nH]c2=O)c(OC)c1 | 117* | 2 | -1 | 2 | 63
COc1cccc(N=Nc2c(O)[nH]c(=S)[nH]c2=O)c1 | 103* | 2 | 3 | 3 | 53
O=C1NC(=O)C(C2CCCCCC2)C(=O)N1 | nt | 0 | 0 | nt | nt
CCC(C)c1cnc(CC(C)C)c(=O)n1O (centres undefined) | nt | 1 | nt | nt | nt
CC1(C)Cc2c(sc3c2C(=O)NC(c2cccnc2)N3)CO1 (centres undefined) | 7 | -1 | -1 | 24 | 4
O=C(NC(=S)N1CC1)c1ccccc1 | nt | 2 | 2 | nt | nt
CCN(CC)C(=O)c1ccc(NC(=O)Nc2ccccc2F)cc1 | -70 | -3 | -5 | -7 | -64*
CC1CN1P(=O)(Oc1ccccc1)N1CC1C (centres undefined) | nt | 0 | 0 | nt | nt
Cn1ncnc2c(=O)n(C)c(=O)nc1-2 | -95 | -17 | -6 | -7 | -95*
CC(=O)O[C@H]1CCC2C3CC[C@H]4[C@@H](O)[C@H](O)CC[C@]4(C)C3CC[C@@]21C (some centres undefined) | nt | 0 | 0 | nt | nt
SMILES | HSF-1 act | FXN GAA850 act | NR0B1 inh | AHR act | HSF1 inhib
Cc1ccccc1-n1c(O)c(/C=N/NC(=O)c2ccncc2)c(=O)[nH]c1=O | -15 | 1 | 4.4* | 7 | -3
CC1CC2(C)C(CCC3C2CCC2(C)C(OP(=O)(N4CC4)N4CC4)CCC32)CC1=O (centres undefined) | nt | 1 | 1 | nt | nt
O=[N+]([O-])c1ccc(NCc2ccccc2)c2nonc12 | 3 | nt | nt | 2 | 1
C=Cn1ccnc1P(=S)(c1ccc(Cl)cc1)c1nccn1C=C | -3 | 1 | 5.2* | 2 | -4
CN1CC(C(=O)c2ccc(Cl)cc2)C(c2ccc(N(C)C)cc2)C1 (centres undefined) | -20 | 1 | 4.2* | 1 | -24
O=C(CN1CCCCC1)c1ccc2c(c1)OCO2 | 5 | 2 | 5.6* | 0 | 5

Source: PubChem BioAssay
